The text below walks through data of publication PMC7862700, “An all-to-all approach to the identification of sequence-specific readers for epigenetic DNA modifications on cytosine”.

Test in all cases: DAPPL (digital affinity profiling via proximity ligation, sequencing); 10 mM Tris-HCl pH 7.5, 50 mM NaCl, 1 mM DTT, 4% glycerol, room temperature, 30 min; GST-TFs on glutathione beads, 16-mer random dsDNA library, 0.1% formaldehyde crosslink after washing; high values mean tight binding
Assay [1] deals with T1, FLI1 (Homo sapiens, UniProt Q01543 1-452).
T1 sequence: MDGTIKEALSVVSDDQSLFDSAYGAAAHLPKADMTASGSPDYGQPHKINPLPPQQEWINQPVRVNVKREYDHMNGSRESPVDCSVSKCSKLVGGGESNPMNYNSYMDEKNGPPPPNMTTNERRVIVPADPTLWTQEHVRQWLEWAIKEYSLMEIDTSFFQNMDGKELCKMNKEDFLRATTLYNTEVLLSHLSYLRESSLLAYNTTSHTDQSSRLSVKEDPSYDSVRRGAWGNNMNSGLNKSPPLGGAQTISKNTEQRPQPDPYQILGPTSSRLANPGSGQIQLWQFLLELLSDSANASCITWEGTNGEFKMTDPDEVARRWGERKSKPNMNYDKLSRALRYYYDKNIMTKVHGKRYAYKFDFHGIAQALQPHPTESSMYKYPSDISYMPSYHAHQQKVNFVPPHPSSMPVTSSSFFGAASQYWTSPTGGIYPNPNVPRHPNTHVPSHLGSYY
Conditions: protein: recombinant; tags: N-terminal GST; dsDNA, one strand shown. The method in brief: (§1)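 Yeast served to express human transcription factors as GST fusions, which were then captured on glutathione beads and labelled with DNA barcodes. Pooled with a tag-only sample, they were incubated with 200 nmole of a 16-mer random double-stranded DNA library for 30 min at room temperature in Tris/NaCl/DTT/glycerol buffer, washed, crosslinked with 0.1% formaldehyde, ligated by proximity, amplified by PCR and sequenced. Dividing each hexamer's read frequency for a factor by its frequency for the tag-only sample gives the binding signal.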

The target of assay [2] is T2, ELK1 (Homo sapiens, UniProt P19419 1-428).
T2 sequence: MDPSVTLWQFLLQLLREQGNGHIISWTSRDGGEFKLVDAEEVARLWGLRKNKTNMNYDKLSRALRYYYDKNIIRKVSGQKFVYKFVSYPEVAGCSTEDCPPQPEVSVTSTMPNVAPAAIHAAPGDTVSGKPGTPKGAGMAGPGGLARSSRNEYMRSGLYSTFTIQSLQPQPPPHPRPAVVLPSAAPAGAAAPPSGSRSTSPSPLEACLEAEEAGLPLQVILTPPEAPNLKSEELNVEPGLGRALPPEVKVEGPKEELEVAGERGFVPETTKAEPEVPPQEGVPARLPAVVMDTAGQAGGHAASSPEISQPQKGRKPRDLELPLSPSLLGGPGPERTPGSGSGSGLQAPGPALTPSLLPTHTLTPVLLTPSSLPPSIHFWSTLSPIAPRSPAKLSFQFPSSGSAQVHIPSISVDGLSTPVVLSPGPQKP
The note with it: protein: recombinant; tags: N-terminal GST; dsDNA, one strand shown. Put shortly: as §1

Assay [3] addresses T3, GABPA (Homo sapiens, UniProt Q06546 1-454).
T3 sequence: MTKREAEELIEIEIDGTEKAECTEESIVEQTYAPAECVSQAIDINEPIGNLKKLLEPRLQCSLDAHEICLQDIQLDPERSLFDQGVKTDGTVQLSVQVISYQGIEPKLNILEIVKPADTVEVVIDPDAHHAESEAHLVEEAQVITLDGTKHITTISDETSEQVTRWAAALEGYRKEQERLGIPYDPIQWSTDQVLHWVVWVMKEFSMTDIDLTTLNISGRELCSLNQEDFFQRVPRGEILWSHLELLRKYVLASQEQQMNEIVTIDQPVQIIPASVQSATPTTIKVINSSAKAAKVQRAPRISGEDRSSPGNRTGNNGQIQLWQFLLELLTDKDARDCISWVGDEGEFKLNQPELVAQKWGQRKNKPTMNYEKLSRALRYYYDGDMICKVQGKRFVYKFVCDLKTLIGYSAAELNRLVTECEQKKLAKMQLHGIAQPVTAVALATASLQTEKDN
Conditions: protein: recombinant; tags: N-terminal GST; dsDNA, one strand shown. The method in brief: as §1

For assay [4], the target named is T4, ERG (Homo sapiens, UniProt P11308 1-479).
T4 sequence: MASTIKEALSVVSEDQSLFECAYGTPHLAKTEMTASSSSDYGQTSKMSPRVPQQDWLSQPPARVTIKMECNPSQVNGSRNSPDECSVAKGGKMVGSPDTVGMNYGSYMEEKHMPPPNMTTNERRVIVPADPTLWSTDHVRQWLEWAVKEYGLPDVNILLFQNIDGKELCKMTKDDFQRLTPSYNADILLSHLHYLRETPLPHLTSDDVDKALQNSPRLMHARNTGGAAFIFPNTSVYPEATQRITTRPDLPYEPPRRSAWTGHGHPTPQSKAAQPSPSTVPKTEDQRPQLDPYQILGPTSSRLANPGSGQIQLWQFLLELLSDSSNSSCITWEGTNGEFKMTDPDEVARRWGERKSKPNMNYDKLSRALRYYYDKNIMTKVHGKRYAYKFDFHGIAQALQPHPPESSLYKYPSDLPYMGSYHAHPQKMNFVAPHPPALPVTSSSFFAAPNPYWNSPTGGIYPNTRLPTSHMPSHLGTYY
The note with it: protein: recombinant; tags: N-terminal GST; dsDNA, one strand shown. Put shortly:
as §1

Assay [5] concerns the target ELF1 (Homo sapiens, UniProt P32519 1-619). Conditions: protein: recombinant; tags: N-terminal GST; dsDNA, one strand shown. The method in brief: as §1
The target of assay [6] is T5, EHF (Homo sapiens, UniProt Q9NZC4 1-300).
T5 sequence: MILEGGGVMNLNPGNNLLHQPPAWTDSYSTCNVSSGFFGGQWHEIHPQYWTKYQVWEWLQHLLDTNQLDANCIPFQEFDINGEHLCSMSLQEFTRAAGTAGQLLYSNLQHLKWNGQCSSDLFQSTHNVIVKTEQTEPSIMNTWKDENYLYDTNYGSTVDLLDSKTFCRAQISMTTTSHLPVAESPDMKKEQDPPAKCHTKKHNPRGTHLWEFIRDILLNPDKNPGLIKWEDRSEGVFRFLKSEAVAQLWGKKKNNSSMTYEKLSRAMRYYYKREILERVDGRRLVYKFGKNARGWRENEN
Conditions: protein: recombinant; tags: N-terminal GST; dsDNA, one strand shown. The method in brief:
as §1

The target of assay [7] is SPI1 (Homo sapiens, UniProt P17947 1-270). The note with it: protein: recombinant; tags: N-terminal GST; dsDNA, one strand shown. Put shortly:
as §1

Assay [8] deals with SPIB (Homo sapiens, UniProt Q01892 1-262). The note with it: protein: recombinant; tags: N-terminal GST; dsDNA, one strand shown. Put shortly:
as §1

Assay [9] has as its target T6, ELK3 (Homo sapiens, UniProt P41970 1-407).
T6 sequence: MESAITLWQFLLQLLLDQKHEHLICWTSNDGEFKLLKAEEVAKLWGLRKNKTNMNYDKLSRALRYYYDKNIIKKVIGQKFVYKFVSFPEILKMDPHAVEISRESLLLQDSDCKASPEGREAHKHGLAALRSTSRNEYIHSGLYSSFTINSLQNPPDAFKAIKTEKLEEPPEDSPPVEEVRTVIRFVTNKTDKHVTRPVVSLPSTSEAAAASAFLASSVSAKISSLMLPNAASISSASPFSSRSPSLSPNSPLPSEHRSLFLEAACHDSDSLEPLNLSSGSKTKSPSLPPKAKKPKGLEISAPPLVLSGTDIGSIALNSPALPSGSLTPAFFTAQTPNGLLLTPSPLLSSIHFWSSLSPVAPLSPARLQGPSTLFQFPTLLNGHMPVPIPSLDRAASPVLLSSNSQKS
The note with it: protein: recombinant; tags: N-terminal GST; dsDNA, one strand shown. The method in brief: as §1

The target of assay [10] is T7, FEV (Homo sapiens, UniProt Q99581 1-238).
T7 sequence: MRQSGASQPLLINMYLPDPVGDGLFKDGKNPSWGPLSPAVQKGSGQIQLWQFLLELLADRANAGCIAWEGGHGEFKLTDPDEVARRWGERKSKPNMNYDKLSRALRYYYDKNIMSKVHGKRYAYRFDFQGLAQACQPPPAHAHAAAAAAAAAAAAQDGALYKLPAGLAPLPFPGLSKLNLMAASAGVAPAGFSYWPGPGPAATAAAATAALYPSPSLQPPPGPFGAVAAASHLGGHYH
Conditions: protein: recombinant; tags: N-terminal GST; dsDNA, one strand shown. Put shortly:
as §1

The target of assay [11] is ETV5 (Homo sapiens, UniProt P41161 1-510). The note with it: protein: recombinant; tags: N-terminal GST; dsDNA, one strand shown. Put shortly: as §1
Sequence of ETV5 (P41161 whole entry): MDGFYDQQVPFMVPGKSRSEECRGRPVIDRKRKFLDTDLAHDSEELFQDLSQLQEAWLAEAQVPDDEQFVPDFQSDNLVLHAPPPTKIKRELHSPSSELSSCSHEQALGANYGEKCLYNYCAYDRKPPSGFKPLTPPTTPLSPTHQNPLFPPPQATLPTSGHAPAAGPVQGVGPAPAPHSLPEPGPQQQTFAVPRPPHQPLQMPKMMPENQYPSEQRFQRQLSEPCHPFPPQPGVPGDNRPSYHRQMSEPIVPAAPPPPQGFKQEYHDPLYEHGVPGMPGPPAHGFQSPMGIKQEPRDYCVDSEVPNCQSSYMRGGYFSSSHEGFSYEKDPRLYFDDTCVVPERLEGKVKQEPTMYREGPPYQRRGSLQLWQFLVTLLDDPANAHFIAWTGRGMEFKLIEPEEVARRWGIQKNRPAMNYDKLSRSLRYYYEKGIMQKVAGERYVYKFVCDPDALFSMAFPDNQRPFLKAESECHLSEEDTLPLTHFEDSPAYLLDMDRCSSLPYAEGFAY
Assay [12] has as its target HSF1 (Homo sapiens, UniProt Q00613 1-529). The note with it: protein: recombinant; tags: N-terminal GST; chain copies: 3; dsDNA, one strand shown. Put shortly: as §1
Assay [13] addresses T8, SPIC (Homo sapiens, UniProt Q8N5J4 1-248).
T8 sequence: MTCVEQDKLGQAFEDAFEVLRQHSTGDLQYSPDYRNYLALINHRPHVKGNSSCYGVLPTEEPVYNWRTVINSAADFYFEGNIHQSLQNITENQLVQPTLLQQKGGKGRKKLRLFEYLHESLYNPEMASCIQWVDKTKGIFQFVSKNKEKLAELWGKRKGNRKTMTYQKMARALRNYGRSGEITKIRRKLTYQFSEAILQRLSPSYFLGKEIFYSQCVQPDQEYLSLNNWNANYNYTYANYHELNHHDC
Conditions: protein: recombinant; tags: N-terminal GST; dsDNA, one strand shown. Put shortly:
as §1

The target in assay [14] is ELF4 (Homo sapiens, UniProt Q99607 1-663). The note with it: protein: recombinant; tags: N-terminal GST; dsDNA, one strand shown. Put shortly:
as §1

The target in assay [15] is T9, ELK4 (Homo sapiens, UniProt P28324-2 1-405).
T9 sequence: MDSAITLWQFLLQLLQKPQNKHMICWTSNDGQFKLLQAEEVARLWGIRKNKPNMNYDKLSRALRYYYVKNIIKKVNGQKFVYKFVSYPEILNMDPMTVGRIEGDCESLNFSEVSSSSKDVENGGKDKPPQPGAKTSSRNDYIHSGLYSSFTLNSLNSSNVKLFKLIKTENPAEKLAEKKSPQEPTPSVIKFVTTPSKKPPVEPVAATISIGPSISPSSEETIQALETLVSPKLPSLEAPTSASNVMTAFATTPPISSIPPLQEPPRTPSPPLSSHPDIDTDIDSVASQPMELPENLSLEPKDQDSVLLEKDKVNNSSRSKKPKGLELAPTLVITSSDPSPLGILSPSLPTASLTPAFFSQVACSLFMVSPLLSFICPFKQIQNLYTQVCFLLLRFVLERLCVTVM
The note with it: protein: recombinant; tags: N-terminal GST; dsDNA, one strand shown. The method in brief: as §1

For assay [16], the target named is T10, ETV2 (Homo sapiens, UniProt O00321 1-342).
T10 sequence: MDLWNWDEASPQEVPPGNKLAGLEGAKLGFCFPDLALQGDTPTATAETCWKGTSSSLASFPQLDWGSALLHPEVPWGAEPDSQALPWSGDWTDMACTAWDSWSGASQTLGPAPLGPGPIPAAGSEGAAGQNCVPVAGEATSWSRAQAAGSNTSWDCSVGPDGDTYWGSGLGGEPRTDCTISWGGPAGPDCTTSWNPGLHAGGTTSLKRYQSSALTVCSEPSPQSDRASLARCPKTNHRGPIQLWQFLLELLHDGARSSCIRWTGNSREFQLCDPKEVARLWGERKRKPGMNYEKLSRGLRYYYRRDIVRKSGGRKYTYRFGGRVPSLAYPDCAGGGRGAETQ
The note with it: protein: recombinant; tags: N-terminal GST; dsDNA, one strand shown. Put shortly: as §1

Assay [17] has as its target T11, ELF3 (Homo sapiens, UniProt P78545 1-371).
T11 sequence: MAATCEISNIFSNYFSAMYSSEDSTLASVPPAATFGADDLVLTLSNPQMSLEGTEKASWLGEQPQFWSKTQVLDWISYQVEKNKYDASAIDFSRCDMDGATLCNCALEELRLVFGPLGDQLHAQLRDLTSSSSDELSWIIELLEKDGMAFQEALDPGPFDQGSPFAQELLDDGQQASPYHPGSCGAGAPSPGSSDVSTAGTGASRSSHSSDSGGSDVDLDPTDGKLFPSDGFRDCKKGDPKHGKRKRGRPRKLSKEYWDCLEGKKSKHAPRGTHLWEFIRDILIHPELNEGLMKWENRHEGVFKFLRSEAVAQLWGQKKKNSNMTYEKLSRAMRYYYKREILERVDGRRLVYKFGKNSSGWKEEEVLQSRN
Conditions: protein: recombinant; tags: N-terminal GST; dsDNA, one strand shown. The method in brief:
as §1

The target of assay [18] is CRX (Homo sapiens, UniProt O43186 1-299). The note with it: protein: recombinant; tags: N-terminal GST; dsDNA, one strand shown. The method in brief:
as §1

Assay [19] concerns the target ETV1 (Homo sapiens, UniProt P50549 1-477). Conditions: protein: recombinant; tags: N-terminal GST; dsDNA, one strand shown. The method in brief:
as §1

Sequence of ETV1 (P50549 whole entry): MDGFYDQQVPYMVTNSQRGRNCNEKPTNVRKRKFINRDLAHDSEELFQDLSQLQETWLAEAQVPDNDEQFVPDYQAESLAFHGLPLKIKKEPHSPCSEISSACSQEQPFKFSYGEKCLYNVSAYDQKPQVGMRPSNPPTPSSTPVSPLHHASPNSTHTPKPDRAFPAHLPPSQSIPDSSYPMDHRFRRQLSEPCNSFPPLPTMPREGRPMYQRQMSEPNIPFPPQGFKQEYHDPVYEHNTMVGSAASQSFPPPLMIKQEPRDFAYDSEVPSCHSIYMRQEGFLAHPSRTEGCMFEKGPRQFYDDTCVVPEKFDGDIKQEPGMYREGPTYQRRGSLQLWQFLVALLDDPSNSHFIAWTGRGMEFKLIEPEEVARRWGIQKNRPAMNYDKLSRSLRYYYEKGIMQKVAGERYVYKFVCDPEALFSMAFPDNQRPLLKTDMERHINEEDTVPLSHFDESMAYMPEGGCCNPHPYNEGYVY
Sequence of ELF4 (Q99607 whole entry): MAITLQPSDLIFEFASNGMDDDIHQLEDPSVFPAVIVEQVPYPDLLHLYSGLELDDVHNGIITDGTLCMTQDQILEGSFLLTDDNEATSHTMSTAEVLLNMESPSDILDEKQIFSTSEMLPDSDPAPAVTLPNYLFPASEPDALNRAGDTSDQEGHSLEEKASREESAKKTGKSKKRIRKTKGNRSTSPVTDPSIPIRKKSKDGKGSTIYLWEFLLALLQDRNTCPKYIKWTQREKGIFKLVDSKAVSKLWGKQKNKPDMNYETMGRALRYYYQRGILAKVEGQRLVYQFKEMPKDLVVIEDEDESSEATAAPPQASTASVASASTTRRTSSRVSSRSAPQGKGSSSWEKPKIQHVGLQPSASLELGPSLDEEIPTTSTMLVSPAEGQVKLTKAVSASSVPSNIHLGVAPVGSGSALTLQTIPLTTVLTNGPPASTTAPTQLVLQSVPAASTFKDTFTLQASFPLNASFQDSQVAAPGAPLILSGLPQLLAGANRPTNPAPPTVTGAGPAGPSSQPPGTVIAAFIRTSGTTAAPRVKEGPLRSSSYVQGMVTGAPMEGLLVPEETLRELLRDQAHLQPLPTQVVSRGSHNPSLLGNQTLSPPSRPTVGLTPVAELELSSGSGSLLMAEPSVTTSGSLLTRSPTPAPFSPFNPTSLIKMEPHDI
Sequence of HSF1 (Q00613 whole entry): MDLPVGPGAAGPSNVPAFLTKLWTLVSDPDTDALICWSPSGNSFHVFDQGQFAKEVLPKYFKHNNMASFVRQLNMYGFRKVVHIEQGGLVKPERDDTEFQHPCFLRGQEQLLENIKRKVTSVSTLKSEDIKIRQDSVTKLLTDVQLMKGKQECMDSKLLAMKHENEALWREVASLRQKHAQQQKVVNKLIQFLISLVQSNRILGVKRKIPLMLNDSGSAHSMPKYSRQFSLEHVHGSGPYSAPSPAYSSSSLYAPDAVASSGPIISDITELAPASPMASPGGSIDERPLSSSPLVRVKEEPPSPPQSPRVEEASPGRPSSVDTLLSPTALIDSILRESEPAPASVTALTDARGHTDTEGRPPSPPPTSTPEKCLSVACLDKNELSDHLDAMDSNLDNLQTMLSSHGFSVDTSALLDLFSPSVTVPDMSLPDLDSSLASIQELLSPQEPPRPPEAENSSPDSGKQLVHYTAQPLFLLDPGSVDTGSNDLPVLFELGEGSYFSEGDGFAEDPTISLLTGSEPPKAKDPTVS
Sequence of ELF1 (P32519 whole entry): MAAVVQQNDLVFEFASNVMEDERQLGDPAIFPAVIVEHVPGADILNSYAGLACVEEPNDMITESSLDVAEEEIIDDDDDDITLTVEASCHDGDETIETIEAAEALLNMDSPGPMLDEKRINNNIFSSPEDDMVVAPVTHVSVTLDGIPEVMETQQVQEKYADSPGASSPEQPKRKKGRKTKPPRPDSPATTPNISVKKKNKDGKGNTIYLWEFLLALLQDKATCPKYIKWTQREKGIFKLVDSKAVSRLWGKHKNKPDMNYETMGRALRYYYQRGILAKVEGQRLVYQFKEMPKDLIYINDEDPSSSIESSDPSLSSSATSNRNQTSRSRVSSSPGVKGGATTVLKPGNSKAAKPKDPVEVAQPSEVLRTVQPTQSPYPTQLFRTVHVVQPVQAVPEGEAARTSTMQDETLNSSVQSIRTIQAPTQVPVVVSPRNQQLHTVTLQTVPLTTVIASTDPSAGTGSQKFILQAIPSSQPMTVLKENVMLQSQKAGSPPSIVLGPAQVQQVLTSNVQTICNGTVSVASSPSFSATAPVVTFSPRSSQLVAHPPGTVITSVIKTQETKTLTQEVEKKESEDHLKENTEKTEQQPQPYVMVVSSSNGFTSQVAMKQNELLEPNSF
Sequence of CRX (O43186 whole entry): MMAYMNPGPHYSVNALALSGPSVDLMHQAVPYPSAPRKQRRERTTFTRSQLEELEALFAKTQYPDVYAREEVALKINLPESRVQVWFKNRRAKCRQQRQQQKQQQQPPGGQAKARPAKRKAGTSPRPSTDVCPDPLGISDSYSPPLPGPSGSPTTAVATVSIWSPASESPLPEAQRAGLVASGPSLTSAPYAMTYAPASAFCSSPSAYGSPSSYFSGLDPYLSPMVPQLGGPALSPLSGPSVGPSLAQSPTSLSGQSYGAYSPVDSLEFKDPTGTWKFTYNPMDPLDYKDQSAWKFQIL
Sequence of SPIB (Q01892 whole entry): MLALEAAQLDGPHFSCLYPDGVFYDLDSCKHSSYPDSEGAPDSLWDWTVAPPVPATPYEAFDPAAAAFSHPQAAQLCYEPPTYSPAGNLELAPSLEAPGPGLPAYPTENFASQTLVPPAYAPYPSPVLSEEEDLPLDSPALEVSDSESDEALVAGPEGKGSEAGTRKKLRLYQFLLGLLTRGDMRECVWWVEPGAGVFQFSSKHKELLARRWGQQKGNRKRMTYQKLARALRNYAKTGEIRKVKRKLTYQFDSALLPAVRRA

Consider GCAAAT, for which the binding signal in assay [1] is 1.05 fold enrichment (6-mer frequency, TF over GST control); in [2] it was 1.04 fold enrichment (6-mer frequency, TF over GST control); in assay [3], 1.04 fold enrichment (6-mer frequency, TF over GST control); in assay [4], 1.18 fold enrichment (6-mer frequency, TF over GST control); in assay [5], 1.11 fold enrichment (6-mer frequency, TF over GST control); in assay [6], 1.03 fold enrichment (6-mer frequency, TF over GST control). Further, the binding signal was 1.02 fold enrichment (6-mer frequency, TF over GST control) in [7]; 1.14 fold enrichment (6-mer frequency, TF over GST control) in assay [8]; 1.01 fold enrichment (6-mer frequency, TF over GST control) in assay [9]; 1.08 fold enrichment (6-mer frequency, TF over GST control) in [10]; 1.1 fold enrichment (6-mer frequency, TF over GST control) in [11]; 1.08 fold enrichment (6-mer frequency, TF over GST control) in assay [12]. Also, the binding signal was 1.17 fold enrichment (6-mer frequency, TF over GST control) in assay [13]; 1.04 fold enrichment (6-mer frequency, TF over GST control) in [14]; 1.02 fold enrichment (6-mer frequency, TF over GST control) in [15]; 1.06 fold enrichment (6-mer frequency, TF over GST control) in [16]; 1.17 fold enrichment (6-mer frequency, TF over GST control) in [17]; 1.08 fold enrichment (6-mer frequency, TF over GST control) in [18]. The binding signal in [19] was 1.11 fold enrichment (6-mer frequency, TF over GST control).
